From PubChem BioAssay (Tox21)
Unmarked numbers belong to inactive results. A call without a number means that no potency is given here. Calls of active or inactive are those of the source. Calls come from the whole dose curve.

target: Acetylcholinesterase (Homo sapiens) (UniProt P22303); test: Acetylcholinesterase (AChE) small molecule antagonists: enzyme-based qHTS assay with human liver microsomes (AID 1347399); details: Potency: qHTS inhibition; outcome: qHTS inhibition; series mostly up to 115 µM; note: nearly all actives have a fitted effect of over 60% in size
Text: National Center for Advancing Translational Sciences [NCATS]
Division of Preclinical Innovation [DPI]
U.S. Environmental Protection Agency [EPA]
National Institutes of Environmental Health Sciences [NIEHS]
National Toxicology Program [NTP]
U.S. Food and Drug Administration [FDA]
Acetylcholinesterase (AChE) is the primary cholinesterase in the body that hydrolyzes a key neurotransmitter, acetylcholine. Inhibition of AChE activity can lead to neurotoxicity. The known inhibitors include organophosphorous pesticides (OP), chemical warfare agents, drugs, and various phytochemicals. Some compounds like OP compounds may need metabolic activation to be active AChE inhibitors. The cytochrome P450 (CYP) superfamily in the human microsomes is responsible for the metabolism of various endogenous and exogenous compounds.
An enzyme-based assay with the recombinant human AChE, human liver microsomes and Amplite Colormetric acetylcholinesterase assay kit (AAT Bioquest, Sunnyvale, CA) was used to evaluate compounds in the Tox21 10K library that need metabolic activation for AChE inhibition. The assay uses 5, 5-dithiobis-(2-nitrobenzoic acid) (DTNB) to quantify the thiocholine produced from the hydrolysis of acetylthiocholine by AChE.
Tox21 Assay Protocol Summary:
For the enzyme-based AChE assay with microsomes addition, a mixture of human AChE (50 mU/mL) and human liver microsomes (0.25 mg/mL, final concentration) in 3 uL/well was dispensed into black, clear-bottom 1536-well plates using a Multidrop Combi dispenser (Thermo Scientific, MA). Then, 23 nL of compound or DMSO (vehicle control) was transferred into the assay plates by a Pintool Station (Wako Automation, CA). Following compound addition, 1 uL of NADPH (0.25 mg/mL, final concentration) was transferred to the assay plate by a Flying Reagent Dispenser (Beckman Coulter, CA). The plates were incubated for 30 min at 37 C and 5% CO2, followed by the addition of 4 uL of colorimetric detection cocktail solution (DTNB, acetylthiocholine) into each well using a Flying Reagent Dispenser (Beckman Coulter, CA) and then 10 min incubation at room temperature.

Sequence of Acetylcholinesterase (Homo sapiens) (P22303 whole entry, looked up): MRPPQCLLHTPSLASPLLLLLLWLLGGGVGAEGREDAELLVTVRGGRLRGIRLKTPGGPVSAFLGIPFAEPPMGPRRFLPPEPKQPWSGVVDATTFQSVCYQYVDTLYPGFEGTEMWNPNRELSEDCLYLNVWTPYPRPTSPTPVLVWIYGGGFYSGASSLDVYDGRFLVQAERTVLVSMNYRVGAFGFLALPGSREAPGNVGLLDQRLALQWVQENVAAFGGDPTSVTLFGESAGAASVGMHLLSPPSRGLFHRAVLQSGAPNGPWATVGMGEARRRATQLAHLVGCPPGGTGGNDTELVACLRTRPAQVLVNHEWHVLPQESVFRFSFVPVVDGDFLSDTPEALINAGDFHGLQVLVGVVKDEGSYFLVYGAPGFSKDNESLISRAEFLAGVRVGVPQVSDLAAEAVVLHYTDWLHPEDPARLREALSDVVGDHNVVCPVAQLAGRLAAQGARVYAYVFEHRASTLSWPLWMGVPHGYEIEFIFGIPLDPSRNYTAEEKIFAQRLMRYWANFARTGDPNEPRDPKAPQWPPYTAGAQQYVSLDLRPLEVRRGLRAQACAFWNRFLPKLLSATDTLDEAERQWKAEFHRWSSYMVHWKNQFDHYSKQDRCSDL

| SMILES | Potency | activity change, negative = inhibition |
| --- | --- | --- |
| CN[C@@H](C)[C@H](O)c1ccccc1 | inactive | – |
| NP(N)(=O)NC(=O)c1ccc(F)cc1 | inactive | – |
| C=CC(=O)OCC | inactive | – |
| CCCN(CCC)C(=O)Cc1c(-c2ccc(Cl)cc2)nc2ccc(Cl)cn12 | inactive | – |
| O=C(N/N=C/c1ccc([N+](=O)[O-])o1)c1cc([N+](=O)[O-])cc([N+](=O)[O-])c1O | inactive | – |
| C=CCOC(=O)C(C)(C)OC(=O)c1cc(-n2c(=O)cc(C(F)(F)F)n(C)c2=O)ccc1Cl | inactive | – |
| Nc1ccccc1C(=O)OCCc1ccccc1 | inactive | – |
| CCCCCCCCCCCCN=C(N)N | – | 1.01% [at 4.07 µM] |
| CCCC[N+]1(C)[C@@H]2CC(OC(=O)[C@H](CO)c3ccccc3)C[C@H]1[C@@H]1O[C@@H]12 (stereo not given in full) | inactive | – |
| CCCCC(CC)CO[N+](=O)[O-] (stereo not given) | inactive | – |
| COc1cc(C[C@@H](C)N)c(OC)cc1Br | inactive | – |
| CCCN(CCOc1c(Cl)cc(Cl)cc1Cl)C(=O)n1ccnc1 | inactive | – |
| O=C(O)COc1cc(Cl)c(Cl)cc1Cl | inactive | – |
| C1CCNCC1 | inactive | – |
| Clc1ccccc1 | inactive | – |
| C=CCN1C[C@H](C)N([C@H](c2ccc(C(=O)N(CC)CC)cc2)c2cccc(OC)c2)C[C@H]1C | inactive | – |
| CN(C)c1ccc(N=O)cc1 | inactive | – |
| CN(C1CCCCC1)C1CCCCC1 | inactive | – |
| O=C(NC(=O)c1cc(F)c(F)cc1Cl)Nc1cc(F)ccc1N1CCC(C(=O)O)CC1 | inactive | – |
| CCCCCCCCP(=O)(O)O | inactive | – |

| SMILES | Potency | activity change, negative = inhibition |
| --- | --- | --- |
| CCCCNC(=O)OCC#CI | inactive | – |
| Cc1cnc(C2=NC(C)(C(C)C)C(=O)N2)c(C(=O)O)c1 (stereo not given) | inactive | – |
| CCCN(CCC)c1c([N+](=O)[O-])cc(C(C)C)cc1[N+](=O)[O-] | inactive | – |
| O=C(O)C(Cl)(Cl)Br | inactive | – |
| O=C(O)C(F)(F)C(F)(F)C(F)(F)C(F)(F)C(F)(F)F | inactive | – |
| CCCC[P+](CC)(CCCC)CCCC (tested in a mixture with another compound) | inactive | – |
| C=CCOCC1CO1 (stereo not given) | inactive | – |
| CCCCCCCCCCCCN(C)C | inactive | – |
| SCc1ccccc1 | inactive | – |
| N#CC1(N=NC2(C#N)CCCCC2)CCCCC1 | inactive | – |
| CC(C)CCON=O | inactive | – |
| C#C[C@]1(O)CC[C@H]2[C@@H]3CCC4=CC(=O)CCC4=C3C=C[C@@]21CC | inactive | – |
| CC(C)(C#N)C(C)(C)C#N | inactive | – |
| CCOC(C(=O)OCCN(C)C)(c1ccccc1)c1ccccc1 | inactive | – |
| COc1ccc(C(O)(c2cncnc2)C2CC2)cc1 (stereo not given) | inactive | – |
| CCc1ccccc1N | inactive | – |
| O=C1CC[C@@]2(O)[C@H]3Cc4ccc(O)c5c4[C@@]2(CCN3CC2CC2)[C@H]1O5 | inactive | – |
| CCC1(CCC(C)C)C(=O)NC(=O)NC1=O | inactive | – |
| Nc1c(Br)cc(Br)c2c1C(=O)c1ccccc1C2=O | – | 0.243% [at 23.6 µM] |
| C=CCSSCC=C | inactive | – |
